Test results published in PubChem BioAssay (Tox21).
Records with an inconclusive call do not appear. Active and inactive are the calls of the source. Unless noted, calls follow the shape of the dose curve; as a rule, active = well fitted curve in the direction sought with a large enough effect in the repeat runs; inconclusive = weak or mixed curves; inactive = no such curve, though single readings can be large; an effect the other way counts as inactive or inconclusive.

Columns and labels:
[1] = qHTS assay to identify small molecule agonists of the NFkB signaling pathway - cell viability counter screen (AID 1159515; calls by dose curve; also: series mostly up to about 61 µM; nearly all actives have a fitted effect of over 55% in size)
In short: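 Using the same wells as the NFkB reporter read, ME-180 NFkB-bla cells given compounds for 5 hr were assessed for viability via CellTiter-Glo, with luminescence taken after a 30 min room-temperature incubation.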

[2] = qHTS assay to identify small molecule agonists of the endoplasmic reticulum stress response signaling pathway (AID 1159516; active = well fitted activation curve with a large enough effect in the signal ratio in the repeat runs, not every such curve was filed as active; the % refers to the signal ratio)
In short: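 An ESRE-bla HeLa cell assay: compounds were pin-transferred from DMSO onto overnight-plated cells and left 5 hr at 37 C. Substrate was then loaded for 2 hr at room temperature before reading fluorescence at 460 nm and 530 nm.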

[3] = qHTS assay to identify small molecule agonists of the endoplasmic reticulum stress response signaling pathway - cell viability counter screen (AID 1159517; calls by dose curve;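 also: HeLa cells carrying an ER stress response element beta-lactamase reporter; series mostly up to about 61 µM; nearly all actives have a fitted effect of over 50% in size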)
In short: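 Cells, HeLa ESRE-bla; density, 1,500/well; dosing, 5 hr at 37 C, 5% CO2; readout, CellTiter-Glo luminescence after 30 min RT.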

[4] = qHTS assay to identify small molecule antagonists of the retinoid-related orphan receptor gamma (ROR-gamma) signaling pathway - cell viability counter screen (AID 1159520); also: nearly all actives have a fitted effect of over 50% in size; also: potency is read from the fitted curve at half-maximal effect
In short: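 Cytotoxicity was read from cellular ATP (CellTiter-Glo luminescence) after 16 hr at 37 C with 1 uM doxycycline induction. The inducer was added 2 hr after compound transfer to Tet-on ROR gamma CHO cells.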

[5] = molecular target: Nuclear receptor ROR-gamma (Homo sapiens) (UniProt P51449); experiment: qHTS assay to identify small molecule antagonists of the retinoid-related orphan receptor gamma (ROR-gamma) signaling pathway (AID 1159521; also: nearly all actives have a fitted effect of over 50% in size; also: potency is read from the fitted curve at half-maximal effect)
In short: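 Tet-on ROR-gamma CHO cells with ROR response element-luciferase reporter; compounds added 2 hr before 1 uM doxycycline induction, then 16 hr at 37 C. Antagonism scored as decreased ONE-Glo luminescence.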

[6] = qHTS assay to identify small molecule agonists of the AP-1 signaling pathway - cell viability counter screen (AID 1159525; calls by dose curve; also: nearly all actives have a fitted effect of over 55% in size)
In short: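 Luminescent ATP readout (Cell Titer Glo, 30 min RT), normalised to DMSO and tetra n-octyl ammonium bromide controls. Cells were ME-180 AP-1-bla in 0.5% dialyzed FBS Opti-MEM, with a 5 h, 37 °C compound exposure.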

[7] = molecular target: Retinoic acid receptor RXR-alpha (Homo sapiens) (UniProt P19793); experiment: qHTS assay to identify small molecule agonists of the RXR signaling pathway (AID 1159527; calls by dose curve; also: nearly all actives have a fitted effect of over 35% in size)
Chain of Retinoic acid receptor RXR-alpha (Homo sapiens) (P19793 whole entry, looked up): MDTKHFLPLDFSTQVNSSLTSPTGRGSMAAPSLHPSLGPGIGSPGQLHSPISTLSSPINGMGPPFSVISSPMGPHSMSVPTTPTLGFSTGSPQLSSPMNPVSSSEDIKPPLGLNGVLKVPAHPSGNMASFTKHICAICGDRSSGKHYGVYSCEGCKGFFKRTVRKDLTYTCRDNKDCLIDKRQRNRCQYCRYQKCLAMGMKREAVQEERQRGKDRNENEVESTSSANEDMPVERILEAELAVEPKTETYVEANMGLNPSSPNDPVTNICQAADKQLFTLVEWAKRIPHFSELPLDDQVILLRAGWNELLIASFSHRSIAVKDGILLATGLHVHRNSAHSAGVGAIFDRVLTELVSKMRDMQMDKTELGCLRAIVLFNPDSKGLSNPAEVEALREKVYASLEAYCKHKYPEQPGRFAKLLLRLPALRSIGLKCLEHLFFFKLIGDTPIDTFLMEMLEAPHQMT
In short: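 GeneBLAzer RXR-alpha-UAS-bla HEK 293T cells in 2% charcoal-stripped FBS medium were exposed to compounds for 16 hr at 37 C in agonist mode. Beta-lactamase reporter read as 460/530 nm FRET ratio after 2 hr substrate loading.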

[8] = qHTS assay to identify small molecule antagonists of the retinoid acid receptor (RAR) signaling pathway - cell viability counter screen (AID 1159551); also: nearly all actives have a fitted effect of over 35% in size
In short: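 Retinol-stimulated (1 uM final) C3RL4 cells, compound 6 h, 37 C; readout CellTiter-Glo luminescence (ATP) after 30 min RT incubation.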

[9] = qHTS assay to identify small molecule antagonists of the retinoic acid receptor (RAR) signaling pathway (AID 1159552; also: nearly all actives have a fitted effect of over 50% in size)
In short: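 Retinol signaling pathway inhibitors screened in C3RL4 RARE-luciferase reporter cells seeded overnight at 37 C, then compounds added with 1 uM (final) retinol as pathway substrate. After 6 hr at 37 C, luciferase luminescence read after 30 min at room temperature.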

[10] = qHTS assay to identify small molecule agonists of the retinoic acid receptor (RAR) signaling pathway (AID 1159553); also: potency is read from the fitted curve at half-maximal effect
In short: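 Reporter readout comes from luciferase under RARE control in C3RL4 cells; compound exposure lasts 6 hr at 37 C in 5% CO2, and luminescence is recorded following a 30 min room-temperature incubation with reagent.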

[11] = molecular target: Luciferin 4-monooxygenase (Photinus pyralis) (UniProt P08659); experiment: qHTS assay to identify small molecule inhibitors of firefly luciferase (AID 1224835); also: nearly all actives have a fitted effect of over 25% in size; also: potency is read from the fitted curve at half-maximal effect
Chain of Luciferin 4-monooxygenase (Photinus pyralis) (P08659 whole entry, looked up): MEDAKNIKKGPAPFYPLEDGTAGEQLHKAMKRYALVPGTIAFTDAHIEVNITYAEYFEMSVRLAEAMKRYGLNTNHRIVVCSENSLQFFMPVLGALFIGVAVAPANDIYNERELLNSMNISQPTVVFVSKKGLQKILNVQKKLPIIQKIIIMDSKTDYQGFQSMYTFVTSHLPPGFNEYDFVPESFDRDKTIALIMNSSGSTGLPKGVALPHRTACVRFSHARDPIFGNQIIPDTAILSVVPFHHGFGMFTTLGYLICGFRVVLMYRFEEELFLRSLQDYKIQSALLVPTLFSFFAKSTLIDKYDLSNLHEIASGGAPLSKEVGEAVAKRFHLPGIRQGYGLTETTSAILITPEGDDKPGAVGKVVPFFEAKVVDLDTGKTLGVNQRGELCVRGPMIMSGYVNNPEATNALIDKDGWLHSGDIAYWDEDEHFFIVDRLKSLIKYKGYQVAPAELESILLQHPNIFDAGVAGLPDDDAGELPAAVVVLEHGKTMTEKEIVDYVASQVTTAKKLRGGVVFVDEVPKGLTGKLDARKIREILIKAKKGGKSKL
In short: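 Inhibition of purified Photinus luciferase is measured by luminescence. Substrate levels (D-luciferin, ATP) sit at their KM values. Each compound is tested in a concentration series.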

[12] = qHTS assay to identify small molecule agonists of the constitutive androstane receptor (CAR) signaling pathway - cell viability counter screen (AID 1224836); also: series mostly up to about 92 µM; nearly all actives have a fitted effect of over 45% in size
In short: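 HepG2 cells stably carrying hCAR and a CYP2B6-2.2kb reporter; 15-concentration compounds plus PK11195 (final 0.75 uM), 23 hr at 37 C/5% CO2. Viability read by CellTiter-Fluor fluorescence.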

[13] = qHTS assay to identify small molecule agonists of the RXR signaling pathway - cell viability counter screen (AID 1159529); also: nearly all actives have a fitted effect of over 50% in size; also: potency is read from the fitted curve at half-maximal effect
In short: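 RXR-alpha-UAS-bla HEK 293T cells in medium with 2% charcoal-stripped FBS were pre-incubated 5 hr, then compound-treated 16 hr at 37 C. Viability was read by CellTiter-Glo luminescence in the same wells as the beta-lactamase assay, with tetraoctyl ammonium bromide as positive control.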

[14] = qHTS assay to identify small molecule antagonists of the estrogen related receptor (ERR) signaling pathway from Tox21 library - cell viability counter screen (AID 1224834); also: nearly all actives have a fitted effect of over 30% in size; also: potency is read from the fitted curve at half-maximal effect
In short: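 After 17.5 h of compound exposure at 37 C, ERR cells are incubated with CellTiter-Fluor for 30 min and fluorescence intensity serves as the viability measure.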

[15] = qHTS assay to identify small molecule antagonists of the estrogen related receptor (ERR) signaling pathway - cell viability counter screen (AID 1224818); also: series mostly up to about 46 µM
In short: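 After a 6 h pre-incubation, ERR cells were dosed by pin tool with compounds, positive/negative controls or DMSO alone. Following 17.5 h at 37 C and 30 min with CellTiter-Fluor, fluorescence was recorded.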

[16] = qHTS assay to identify small molecule agonists of the estrogen related receptor (ERR) signaling pathway (AID 1224820)
In short: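 ERR reporter cells (NTP line) plated 2,000/well, incubated 6 h at 37 C/5% CO2, then pinned with compounds in DMSO and held 18 h at 37 C. One-Glo added; luminescence read after 30 min at room temperature.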

[17] = system: estrogen-related receptor alpha (ERRalpha) with PGC-1alpha coactivator, human; experiment: qHTS assay to identify small molecule antagonists of the estrogen related receptor signaling pathway with the pleiotropic PPARgamma coactivator (PGC) (AID 1224821; calls by dose curve)
In short: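 Cells engineered for PGC/ERR signalling (line from NTP) were plated 6 h at 37 C/5% CO2, then exposed to DMSO-dissolved compound for 18 h at 37 C. Luciferase activity was read by One-Glo luminescence after 30 min at room temperature.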

[18] = qHTS assay to identify small molecule agonists of the estrogen related receptor signaling pathway with the pleiotropic PPARgamma coactivator (PGC) (AID 1224823)
In short: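 PGC/ERR reporter cells were seeded, rested 6 h at 37 C/5% CO2, then exposed to compounds in DMSO by pin transfer for 18 h at 37 C. Luciferase activity was read as luminescence after One-Glo reagent and 30 min at room temperature.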

[19] = qHTS assay to identify small molecule antagonists of the estrogen related receptor (ERR) signaling pathway (AID 1224819)
In short: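 Luminescence readout (One-Glo, 30 min, RT) of ERR cell line after 18 h compound exposure at 37 C; cells seeded 2,000/well, pre-incubated 6 h, compounds pinned from DMSO stocks.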

Measured: Potency

Oc1ccc(Cc2ccccc2)cc1
active: [11] 65.7 µM
inactive: [1] | [2] | [3] | [4] | [5] | [6] | [7] | [8] | [9] | [10] | [12]

COc1cc(C(C)(C)C)c(O)c(C(C)(C)C)c1
inactive: [1] | [2] | [3] | [4] | [5] | [6] | [13] | [14] | [11]

CC(C)c1cccc(C(C)C)c1NC(=O)NS(=O)(=O)c1cc(C(C)(C)O)co1
inactive: [1] | [2] | [3] | [4] | [5] | [6] | [13] | [8] | [9] | [10] | [14] | [11]

CN(C(=O)CCCOc1ccc2[nH]c(=O)ccc2c1)C1CCCCC1
inactive: [1] | [2] | [3] | [4] | [5] | [6] | [7] | [8] | [10] | [15] | [16] | [17] | [18] | [14] | [11]

CCN(CC)CCNC(C(=O)OCCC(C)C)c1ccccc1 (stereo unspecified)
inactive: [1] | [2] | [3] | [4] | [5] | [6] | [7] | [8] | [11] | [12]

CC(C)(C)c1ccc(OCC2CO2)cc1 (stereo unspecified)
active: [10] 12.4 µM | [11] 32.4 µM
inactive: [1] | [2] | [3] | [4] | [5] | [6] | [7] | [12]

Cl/C(=C\n1cncn1)c1ccc(Cl)cc1Cl
inactive: [1] | [2] | [3] | [4] | [5] | [6] | [13] | [9] | [10] | [14] | [11]

O=C(O)Cn1c(C(=O)Nc2nc(-c3ccccc3Cl)cs2)cc2ccccc21
active: [11] 13.8 µM
inactive: [1] | [2] | [3] | [4] | [5] | [6] | [8] | [9] | [10] | [14] | [12]

Cc1cc(O)ccc1N
inactive: [1] | [2] | [3] | [6] | [9]
active: [4] 54.8 µM | [5] 24.5 µM | [13] 34.9 µM | [14] 15.4 µM

Cn1sccc1=O
inactive: [1] | [2] | [3] | [6] | [13] | [14] | [12]
active: [4] 61.1 µM | [5] 30.6 µM

CCCCCc1ccc(N)cc1
inactive: [1] | [2] | [3] | [4] | [5] | [6] | [7] | [8] | [9] | [10] | [14] | [12]

C=CCCCCCC
inactive: [1] | [2] | [3] | [4] | [5] | [6] | [8] | [14] | [11] | [12]

O=C(O)Cc1sc(-c2ccccc2)nc1-c1ccc(Cl)cc1
inactive: [1] | [2] | [3] | [4] | [5] | [6] | [9] | [10] | [14] | [11]

ClC(Cl)(Cl)c1ccc(C(Cl)(Cl)Cl)cc1
inactive: [1] | [2] | [3] | [4] | [5] | [6] | [13] | [8] | [9] | [10] | [14] | [11]

Cn1c(N)nc2nc[nH]c2c1=O
inactive: [1] | [2] | [3] | [4] | [6] | [13] | [8] | [9] | [10] | [14] | [11] | [12]
active: [5] 27 µM

CC1(C)CCC(C)(C)c2cc(NC(=O)c3ccc(C(=O)O)cc3)ccc21
inactive: [1] | [2] | [3] | [4] | [6] | [13] | [8] | [14]
active: [5] 26.6 µM

C=Cc1c(C)c2cc3[nH]c(cc4nc(cc5nc(cc1[nH]2)C(C)=C5CCC(=O)O)C(CCC(=O)O)=C4C)c(C)c3C=C
active: [5] 26.6 µM
inactive: [1] | [2] | [3] | [4] | [6] | [7] | [8] | [9] | [10] | [16] | [18] | [11]

CN(C)CC/C=C1\c2ccccc2COc2ccccc21
inactive: [1] | [2] | [3] | [4] | [5] | [6] | [8] | [10] | [15] | [14] | [12]

OC(CCN1CCCCC1)(c1ccccc1)C1CCCCC1 (stereo unspecified)
inactive: [19] | [16] | [17] | [18]

CC(C)c1ccc2c(C(C)C)cc(C(C)C)c(S(=O)(=O)O)c2c1
inactive: [1] | [2] | [3] | [4] | [6] | [7] | [13] | [8] | [9] | [10] | [14] | [11] | [12]
